# ± gives the standard deviation of the averaged measurements.
# Assays:
# [1] = system: CLZ3 (HCA2 human fibroblast dual HR-NHEJ reporter); assay: NHEJ repair efficiency (GFP+ cells) relative to control (log10 fold); higher = more non-homologous end joining; conditions: 5 µM; doxycycline 0.5 ug/mL
# [2] = system: CLZ3 (HCA2 human fibroblast dual HR-NHEJ reporter); assay: HR repair efficiency (tdTomato+ cells) relative to control (log10 fold); higher = more homologous recombination; conditions: 5 µM; doxycycline 0.5 ug/mL
# 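For HR repair efficiency (tdTomato+ cells) relative to control in this document: compound given one day before doxycycline, which switches on I-SceI endonuclease expression to create double-strand breaks within the integrated reporter.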
# 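For NHEJ repair efficiency (GFP+ cells) relative to control in this document: compound given one day ahead of doxycycline, which switches on I-SceI endonuclease to cut the chromosomally integrated reporter and create DSBs.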
SMILES,NHEJ repair efficiency (log10) [1],HR repair efficiency (log10) [2]
O=c1cc(-c2ccc(O)c(O)c2)oc2c([C@@H]3O[C@H](CO)[C@@H](O)[C@H](O)[C@H]3O)c(O)cc(O)c12 [Orientin],0.0454,0.0493
C=CCc1ccc(O)c(OC)c1 [Eugenol],0.027,-0.0172
Oc1cc(O)c2c(c1)OC(c1ccc(O)c(O)c1)C(OC1(c3ccc(O)c(O)c3)Oc3cc(O)cc(O)c3C(O)C1O)C2 (stereo not drawn) [Procyanidins],0.0386,0.123
Cc1cc(=O)c2c(O)c3c(cc2o1)OC(C)(C)[C@@H](O[C@@H]1O[C@H](CO)[C@@H](O)[C@H](O)[C@H]1O)C3 [Sec-O-Glucosylhamaudol],-0.132,-0.0801
CO[C@H]1O[C@@H]2O[C@@]3(C)CC[C@H]4[C@H](C)CC[C@@H]([C@H]1C)[C@@]24OO3 [Artemether],0.125,0.186
CC(C)=CCC[C@](C)(O[C@@H]1O[C@H](CO)[C@@H](O)[C@H](O)[C@H]1O)[C@H]1CC[C@]2(C)[C@@H]1[C@H](O)C[C@@H]1[C@@]3(C)CC[C@H](O[C@@H]4O[C@H](CO)[C@@H](O)[C@H](O)[C@H]4O[C@@H]4O[C@H](CO)[C@@H](O)[C@H](O)[C@H]4O)C(C)(C)[C@@H]3CC[C@]12C [Ginsenoside Rd],0.0871,0.0615
OC[C@H]1OC(O)[C@H](O)[C@@H](O)[C@H]1O (stereo partly drawn) [D-Galactose],0.00385,-0.0597
OCc1ccccc1O[C@@H]1O[C@H](CO)[C@@H](O)[C@H](O)[C@H]1O [Salicoside],-0.0463,0.251
O=C(O)c1ccccc1 [Benzoic Acid],-0.0219,0.137
CC(C)=CCOc1c2ccoc2cc2oc(=O)ccc12 [Isoimperatorin],-0.032 ± 0.014,0.0188 ± 0.0059
CC1CCC(C(C)C)C(O)C1 (stereo not drawn) [Menthol],0.0621,-0.0345
O=C1c2ccccc2C(=O)c2c(O)c(O)cc(O)c21 [Purpurin],-0.0313,0.0725
Cn1cnc2c1c(=O)[nH]c(=O)n2C [Theobromine],-0.0855,0.141
O=C(O)/C=C/c1ccccc1 [Cinnamic Acid],-0.0918,0.0721
CC[C@H](/C=C/[C@@H](C)[C@H]1CC[C@H]2[C@@H]3CC=C4C[C@@H](O)CC[C@]4(C)[C@H]3CC[C@]12C)C(C)C [Stigmasterol],-0.155,-0.14
COc1ccc(-c2oc3c(CC=C(C)C)c(O[C@@H]4O[C@H](CO)[C@@H](O)[C@H](O)[C@H]4O)cc(O)c3c(=O)c2O[C@@H]2O[C@@H](C)[C@H](O)[C@@H](O)[C@H]2O)cc1 [Icarrin],-0.0369,0.0409
O=c1c(O[C@@H]2O[C@H](CO)[C@@H](O)[C@H](O)[C@H]2O)c(-c2ccc(O)c(O)c2)oc2cc(O)cc(O)c12 [Isoquercitrin],-0.0426,0.0777
C=C1C[C@]2(O)O[C@@]3(CC2=C(C)C)[C@@H](C)CC[C@@H]13 [Isocurcumenol],-0.116,-0.239
O=Cc1ccc(O)c(O)c1 [Protocatechuic aldehyde],-0.212,-0.256
CCCCCC=CC(=O)CCc1ccc(O)c(OC)c1 [6-Shogaol],-0.0185,-0.0794

SMILES,NHEJ repair efficiency (log10) [1],HR repair efficiency (log10) [2]
COc1ccc(CCC(=O)c2c(O)cc(OC3OC(CO)C(O)C(O)C3OC3OC(C)C(O)C(O)C3O)cc2O)cc1O (stereo not drawn) [Neosperidin Dihydrochalcone],-0.0639,0.0209
COc1ccccc1 [Anisole],0.105,0.043
COC(=O)[C@H]1O[C@@H](Oc2cc3oc(-c4ccc(O)cc4)cc(=O)c3c(O)c2O)[C@H](O)[C@@H](O)[C@@H]1O [Scutellarin Methyl Ester],-0.156,-0.014
COc1ccc2c(c1OC)CN(C)CCc1cc3c(cc1C(=O)C2)OCO3 [Allocryptopine],0.0337,0.04
"OC[C@H]1O[C@@H](Oc2c(O)cc(O)cc2/C=C/c2ccc(O)cc2)[C@H](O)[C@@H](O)[C@@H]1O [2,3,5,4'-Tetrahydroxy Stilbene 2-Ο-Β-D-Glucoside]",0.157,-0.0324
Cn1c(=O)c2c(ncn2CC2OCCO2)n(C)c1=O [Doxofylline],0.101,0.0399
C=C[C@H]1[C@H](O[C@@H]2O[C@H](CO)[C@@H](O)[C@H](O)[C@H]2O)OC=C2C(=O)OCC[C@]21O [Swertiamarin],-0.0365,-0.0353
COc1c(O)cc2oc(-c3ccccc3)cc(=O)c2c1O [Oroxylin A],0.0844,0.0534
OCC1=C[C@@H](O)[C@]2(O[C@@H]3O[C@H](CO)[C@@H](O)[C@H](O)[C@H]3O)C=CO[C@@H](O[C@@H]3O[C@H](CO)[C@@H](O)[C@H](O)[C@H]3O)[C@H]12 [Melittoside],-0.134,0.096
O=c1c(O)cc([C@H]2Oc3cc(O)cc(O)c3C[C@H]2O)cc2c([C@H]3Oc4cc(O)cc(O)c4C[C@H]3O)cc(O)c(O)c12 [Theaflavin],0.0294,0.0415
O=c1cc(-c2ccc(O[C@@H]3O[C@H](CO)[C@@H](O)[C@H](O)[C@H]3O)cc2)oc2cc(O)c([C@@H]3O[C@H](CO)[C@@H](O)[C@H](O)[C@H]3O[C@@H]3OC[C@H](O)[C@H](O)[C@H]3O)c(O)c12 [Vaccarin],-0.0315,-0.086
O=c1oc2c(O)cc(O)cc2c2oc3cc(O)c(O)cc3c12 [Isodemethylwedelolacton],-0.0118,0.0907
COc1c2c(cc3oc(C)cc(=O)c13)O[C@H](C(C)(C)O)C2 [5-O-Methylvisamminol],-0.159,-0.14
O=C(O)Cc1c(C=CC(=O)OC(Cc2ccc(O)c(O)c2)C(=O)O)ccc(O)c1O (stereo not drawn) [Salvianolic Acid D],-0.0658,0.105
O=C1C[C@@H](c2ccc(O)c(O)c2)Oc2cc(O)cc(O)c21 [Eriodictyol],-0.0055,0.0227
O=c1c(O)c(-c2ccc(O)c(O)c2)oc2cc(O)cc(O)c12 [Quercetin],-0.047,0.086
CCOC(=O)c1cc(O)c(O)c(O)c1 [Gallic Acid Ethyl Ester],0.018,0.00694
CCCOC(=O)c1cc(O)c(O)c(O)c1 [Propyl gallate],-0.0069,0.0457
C[C@@H]1O[C@@H](Oc2c(-c3ccc(O)c(O)c3)oc3cc(O)cc(O)c3c2=O)[C@H](O)[C@H](O)[C@H]1O [Quercitrin],-0.0507,0.0282
COc1cc2c(c(OC)c1OC)-c1c(cc(OC)c(OC)c1OC)C[C@H](C)[C@H](C)C2 [Schisandrin A],-0.121,-0.0756

SMILES,NHEJ repair efficiency (log10) [1],HR repair efficiency (log10) [2]
C/C(=C\C(=O)CC(C)C(=O)O)[C@H]1CC(=O)[C@@]2(C)C3=C(C(=O)C[C@]12C)[C@@]1(C)CC[C@H](O)C(C)(C)[C@@H]1C[C@@H]3O (stereo partly drawn) [Ganoderenic Acid B],0.000561,0.021
COc1cc2ccc(=O)oc2cc1OC [Scoparone],0.0322,0.0853
C[C@]12C[C@@H](O)[C@@H]3C[C@@]1(O[C@@H]1O[C@H](CO)[C@@H](O)[C@H](O)[C@H]1O)[C@@]3(COC(=O)c1ccccc1)C(=O)O2 [Albiflorin],0.0446,0.153
O=C(/C=C/c1ccc(O)c2oc(-c3ccc(O)c(O)c3)cc12)O[C@H](Cc1ccc(O)c(O)c1)C(=O)O [Salvianolic Acid C],-0.0345,-0.0113
NCC(=O)O [Aminoacetic acid],0.185,0.151
O=C1c2c(O)cccc2C([C@@H]2O[C@H](CO)[C@@H](O)[C@H](O)[C@H]2O)c2cc(CO)cc(O)c21 (stereo partly drawn) [Barbaloin],0.0217,0.119
COc1ccc(/C=C/C(=O)O)cc1O [Isoferulic Acid],-0.101,0.0607
COc1ccc(/C=C/C(=O)O)cc1O [Isoferulic acid],0.104,-0.0013
COc1cc(-c2oc3cc(O)cc(O)c3c(=O)c2O[C@@H]2O[C@H](CO[C@H]3O[C@H](C)[C@@H](O)[C@H](O)[C@@H]3O)[C@@H](O)[C@H](O)[C@H]2O)ccc1O [Narcissoside; Isorhamnetin-3-O-β-D-rutinoside],0.0544,-0.0269
C[C@@H]1O[C@@H](O[C@@H]2[C@@H](O)[C@H](OCCc3ccc(O)c(O)c3)O[C@H](COC(=O)/C=C/c3ccc(O)c(O)c3)[C@H]2O)[C@H](O)[C@H](O)[C@H]1O [Isoacteoside],-0.112,0.017
Oc1cc(O)c2c(c1)O[C@H](c1ccc(O)c(O)c1)[C@H](O)C2 [Epicatechin (EC)],-0.238,-0.306
C[C@]1(O)C[C@@H](O)[C@]2(O)C=CO[C@@H](O[C@H]3O[C@H](CO)[C@@H](O)[C@H](O)[C@H]3O)[C@@H]21 [Harpagide],0.0851,-0.126
O=Cc1ccc(O)cc1 [4-Hydroxybenzaldehyde],0.0829,0.0974
O=C(O)C(O)c1ccccc1 (stereo not drawn) [Mandelic Acid],0.0554,0.105
C=CC(C)(C)c1cc(/C=C/C(=O)c2ccc(O)cc2)c(OC)cc1O [Licochalcone A],-0.106,0.0473
C[C@@]1(CO)C[C@@H](O)C[C@@]2(C)[C@@H]3CC[C@](C)([C@@H](O)CO)C=C3CC[C@H]12 [Kirenol],-0.121,0.0441
COc1ccc(-c2oc3c(CC=C(C)C)c(O[C@@H]4O[C@H](CO)[C@@H](O)[C@H](O)[C@H]4O)cc(O)c3c(=O)c2O[C@@H]2O[C@@H](C)[C@H](O)[C@@H](O)[C@H]2O)cc1 [Icariine],-0.13,-0.0902
C=CCc1ccc(O)c(-c2cc(CC=C)ccc2O)c1 [Magnolol],0.0133,0.105
COC(=O)C1=CO[C@@H](O[C@@H]2O[C@H](CO)[C@@H](O)[C@H](O)[C@H]2O)[C@H]2[C@@H]1[C@H](O)C[C@]2(C)OC(C)=O [8-O-Acetyl Shanzhiside Methyl Ester],-0.0953,-0.109
